Measurements published in PubChem BioAssay AID504374 (National Center for Advancing Translational Sciences (NCATS), 2011).
Several values for one entry are separate records, joined by “and”; a condition that tells them apart may be missing. Identical values can stand only once. The whole screen tested about 1,500 compounds, of which about 100 (6.7%) were called active. Another 7% or so got no clear call; they are omitted. Shown is part of a subset that was picked to be rich in actives. Unmarked numbers belong to inactive results. Calls come from the whole dose curve; as a rule, active = well fitted inhibition curve with a large enough effect; inconclusive = small, poorly fitted or top-dose-only effect, or effect the other way; inactive = flat fitted curve, though single readings scatter.

target: Runt-related transcription factor 1 (Homo sapiens) + Core-binding factor subunit beta (Homo sapiens) (UniProt Q01196+Q13951); assay: qHTS Assay for Compounds Blocking the Interaction Between CBF-beta and RUNX1 for the Treatment of Acute Myeloid Leukemia: Hit Validation; conditions: AlphaScreen CBFb-His/RUNX1-biotin binding; series mostly up to 59.8 µM; activity, negative = inhibition: at the top concentration; note: nearly all actives have a fitted effect of over 60% in size
In short: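 Compounds were added to a premixed CBF-beta-His/RUNX1-biotin complex (30 nM each, 20 min) for 15 min. Nickel and streptavidin AlphaScreen beads followed for 90 min at room temperature, with emission at 440 nm […].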
% is set by controls: 0 for no effect and ±100 for the full control effect; potency is the fitted concentration of half-maximal effect.

Sequence of Runt-related transcription factor 1 (Homo sapiens) + Core-binding factor subunit beta (Homo sapiens) (Q01196 whole entry, looked up): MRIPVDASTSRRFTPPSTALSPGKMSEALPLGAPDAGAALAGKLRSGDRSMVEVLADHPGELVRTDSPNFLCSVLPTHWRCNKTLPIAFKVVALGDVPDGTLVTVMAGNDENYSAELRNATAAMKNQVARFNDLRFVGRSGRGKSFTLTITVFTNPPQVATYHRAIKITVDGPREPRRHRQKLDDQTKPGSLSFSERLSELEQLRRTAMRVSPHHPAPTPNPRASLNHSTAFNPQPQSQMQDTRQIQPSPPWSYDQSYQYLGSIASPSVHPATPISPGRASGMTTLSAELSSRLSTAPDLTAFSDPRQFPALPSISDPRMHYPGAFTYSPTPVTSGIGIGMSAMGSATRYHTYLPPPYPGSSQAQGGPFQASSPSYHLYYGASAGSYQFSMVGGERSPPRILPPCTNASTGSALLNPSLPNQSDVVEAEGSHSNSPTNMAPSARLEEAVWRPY
Sequence of Runt-related transcription factor 1 (Homo sapiens) + Core-binding factor subunit beta (Homo sapiens) (Q13951 whole entry, looked up): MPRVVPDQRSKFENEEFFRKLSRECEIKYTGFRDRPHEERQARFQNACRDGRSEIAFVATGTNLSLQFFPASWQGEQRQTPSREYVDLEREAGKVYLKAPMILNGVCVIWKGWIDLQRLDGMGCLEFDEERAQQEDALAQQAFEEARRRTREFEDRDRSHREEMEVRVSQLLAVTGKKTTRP

Compound	activity, negative = inhibition [%]	Potency
Fc1ccccc1/C=N/n1c(-c2cccnc2)n[nH]c1=S	-0.276	
N#Cc1c(-c2ccccc2Cl)c2c([nH]c1=O)-c1ccccc1OC2	4.48	
COc1ccc(OC)c(-c2c3cc(O)c(=O)cc-3oc3cc(O)c(O)cc23)c1		2.24 µM (active)
CC(C)c1nc(C#N)c(NN)o1	-5.01	
CC(=O)Nc1nnc(CSCc2ccc(F)cc2)s1	-1.58	
O=S(=O)(Nc1nc(SCc2ccc(Cl)cc2)n[nH]1)c1ccccc1	-15.9	
NCC(=O)Nc1ccc(Cl)cc1C(=O)c1ccc[nH]1		3.55 µM (active)
O=c1c(O)cccc2cc(O)c(O)c(O)c12		447 nM (active) and 631 nM (active)
O=C1CC(Sc2ccc(Cl)cc2)C(=O)N1c1ccc2c(c1)OCCO2 (centres undefined)	-12	
Nc1nc(-c2ccccc2)c(N=Nc2ccc(Cl)cc2)s1		13.7 µM (active)
CC(C)CC(=O)NC(=S)Nc1ccccc1N1CCCC1	-17.3	
O=C(NN1C(=O)CSC1=S)C(=O)NN1C(=O)CSC1=S		8.91 µM (active)
COC(=O)[C@H](C)NC(=O)NCc1ccccc1	-3.2	
COc1ccc(/C(C)=N/NC(=O)Cn2nc([N+](=O)[O-])cc2C)cc1	-7.96	
CC1CC(=O)Nc2ccccc2N1S(=O)(=O)c1ccc(Cl)cc1 (centres undefined)	-2.41	
O=C(CSc1n[nH]c(=O)[nH]c1=O)N1CCCCCC1	-1.59	
O=C(CCCCCCCCCCC(=O)NCc1cccnc1)NCc1cccnc1	-0.989	
O=C1CCCN1CCCNC(=S)Nc1ccccc1	-7.84	
CCOC(=O)C1(C)C=C(Nc2cccc(OC)c2)C(=O)N1c1ccccc1 (centres undefined)	-13	
Cn1c(=O)c2c(nc(N3CCOCC3)n2C/C=C/c2ccccc2)n(C)c1=O	-3.33	
Cn1c(=O)c([N+](=O)[O-])c(NCC2CCCO2)c2ccccc21 (centres undefined)	-0.834	
O=C(Oc1ccc2c(c1)O/C(=C\c1ccncc1)C2=O)c1cccs1	-8.69	
COC(=O)CC1=C(C(=O)OC)[C@@H](c2ccccc2[N+](=O)[O-])C(C#N)=C(N)O1	3.04	
O=c1c(-c2cc(O)c(O)c(O)c2)coc2cc(O)c(O)c(O)c12		0.447 µM (active)
c1cnc2c(c1)ccc1cccnc12		1.12 µM (active)

Compound	activity, negative = inhibition [%]	Potency
O=C(CN1CCN(C(c2ccccc2)c2ccccc2)CC1)N1N=CCC1c1ccccc1 (centres undefined)	-5.94	
CCC1(CC)Nc2ccccc2C(=O)N1c1ccc(OC)cc1	-2.48	
COc1ccc(NC(=O)CSc2ccc(-c3ccccn3)nn2)cc1OC		4.47 µM (active)
COc1ccc(NC(=O)CCC(=O)N/N=C/c2ccncc2)cc1	4.92	
S=c1[nH]c2cc3ccccc3cc2[nH]1	10.7	
CC(=O)Nc1ccc(S(=O)(=O)Nc2cc(-c3ccccc3)nn2C)cc1	0.969	
CC(=O)c1c(C)nc(Nc2nc3ccccc3s2)nc1C	10.6	
Cc1ccc2[nH]cc(CCNC(=O)/C=C/c3ccco3)c2c1	-14.3	
CC(C)(C)S(=O)(=O)/C(C#N)=C/Nc1ccccn1	-2.32	
CCNC(=O)NC(=O)c1csc([N+](=O)[O-])c1	-0.4	
O=c1[nH]cc(I)cc1I		17.3 µM (active)
Cc1ccc(Cl)cc1NC(=S)NN	-9.41	
Clc1ccccc1/C=C/c1nc(-c2ccccn2)no1	-23.2	
O=C1Nc2ccccc2C1(O)Cc1ccccn1 (centres undefined)	-2.94	
O=C(O)C1(c2ccccc2)CCN(S(=O)(=O)c2ccc(Cl)s2)CC1	-0.0237	
Cc1cccc(C)c1NC(=S)N1CCOCC1	0.441	
COC(=O)[C@H](CCSC)NC(=O)Nc1cc(OC)cc(OC)c1	-12.2	
O=C(NNC(=S)NC1CC2C=CC1C2)c1ccncc1 (centres undefined)	8.75	
Cc1onc(-c2c(F)cccc2Cl)c1C(=O)N=C(N)N1CC(C)OC(C)C1 (centres undefined)	-0.719	
CCOc1ccc(OCc2ccc(C(=O)NN)o2)cc1	-7.39	
O=C(O)/C=C/C(=O)Nc1ccc(Cl)cc1C(=O)c1ccccc1	-3.57	
C=CCn1c(=O)c2ccccc2n2nnc(C(=O)OCC)c12	1.03	
Cc1cc(NC(=O)Nc2cc(Cl)ccc2C)no1	7.12	
CC1(C)C(CC2OCC(CN3CCCCC3)O2)[C@H]2CC[C@@H]1C2 (some centres undefined)	-2.34	
Nc1ccc2nc3c(=O)[nH]c(=S)[nH]c3nc2c1		2.51 µM (active)

Compound	activity, negative = inhibition [%]	Potency
Cc1ccc(N2CC(c3nc4ccccc4n3C)CC2=O)cc1 (centres undefined)	0.961	
CC1CC(C)(C)OC(C[N+]2(C)CCCCC2)O1 (centres undefined)	-0.393	
CCOC(=O)c1nnn2c1nc(N1CCN(C)CC1)c1ccccc12	-4.29	
CC(C)(C)c1csc(Sc2ccc([N+](=O)[O-])cn2)n1	3	
CC(C)(C)NC(=O)NCCc1ccccc1	-1.62	
Oc1ccccc1/C=N/Nc1ncc(Br)cn1		3.55 µM (active)
O=C1c2ccccc2C(=O)c2c(Nc3ccc(CCO)cc3)ccc(O)c21		0.794 µM (active)
Brc1ccc(C2Nc3cccc4cccc(c34)N2)o1		14.1 µM (active)
Nc1cc(=O)[nH]c(SCC(=O)Nc2cc(Cl)ccc2Cl)n1	-10	
Clc1ccc(Nc2ccc(Cl)nn2)cc1	2.4	
C=CCn1c(SCc2ccccc2Cl)nnc1-c1sc2nc(C)cc(C)c2c1N	10.9	
O=C(O)c1cnc2[nH]c3ccccc3n2c1=O	-12	
Nc1cccnc1Oc1ccccc1F	-2.77	
FC(F)(F)c1cccc(-n2c(Cn3nnc4ccccc43)n[nH]c2=S)c1	7.14	
COc1ccc(/C=N/NC(=O)c2cnccn2)c(OC)c1OC	-4.33	
Cc1ccc(-c2c[n+](CC(=O)Nc3ccccc3C)c3n2CCC3)cc1	-1.35	
COc1ccc(CCn2cnc3c([nH]c4ccccc43)c2=O)cc1	-4.1	
O=[N+]([O-])c1cc2c(cc1/C=N/n1c(-c3ccccn3)n[nH]c1=S)OCO2		10 µM (active)
Cc1ccncc1C(N)=O	-0.629	
COC(=O)c1ccc(S(=O)(=O)N(C2CCCCC2)C2CCCCC2)n1C	-5.96	
Cn1cnc(S(=O)(=O)Nc2ccc(OC(F)F)cc2)c1	1.32	
c1ccc(-n2ncc3cccnc32)cc1	8.29	
O=C(NC(=S)NNC(=O)c1ccccc1O)c1ccco1		1.26 µM (active)
CCCCn1cc([N+](=O)[O-])nc1C	-5.88	
Cc1ccc(CN(C(=O)c2cc(=O)c3cc(C)cc(C)c3o2)C2CCS(=O)(=O)C2)cc1 (centres undefined)	4.59	

Compound	activity, negative = inhibition [%]	Potency
Cc1ccc(C(=O)CSc2nnc(-c3snnc3C)n2C2CC2)cc1	5.91	
CCCCNC(=O)Nc1ccccc1CC	-3.42	
N#C/C(=C\c1ccc(OC(=O)c2ccccn2)cc1)C(N)=O		4.34 µM (active)
CC1CN(S(=O)(=O)c2cccc(C(F)(F)F)c2)CC(C)O1 (centres undefined)	-0.629	
Cc1cccc(C)c1NC(=S)N1CC(C)OC(C)C1 (centres undefined)	-4.3	
CC(=O)Nc1ccc(S(=O)(=O)Nc2ccc(C(=O)NCC(=O)O)cc2)cc1	4.22	
CCOC(=O)c1c2c([nH]c(=S)c1C#N)CCCC2	-3.85	
CC1=CC(=O)CC(C)(C)C1(O)/C=C/C(C)=C/C(=O)O (centres undefined)	-3.77	
O=C1C(CCC(O)c2ccc(F)cc2)C(c2ccc(O)cc2)N1c1ccc(F)cc1 (centres undefined)		15.8 µM (active)
O=C(CSc1ccc(-c2ccccn2)nn1)NCc1ccccc1		5.62 µM (active)
CCn1c(NC(=O)c2ccccc2F)c(-c2cccs2)c(=O)c2ccccc21	-8	
O=C(NC(=S)NNC(=O)c1cnccn1)c1ccc(F)cc1		2 µM (active)
COCc1cc(=O)n2[nH]c(-c3ccco3)cc2n1	-12.9	
C=C(C)C(=O)Nc1cccnc1Oc1ccc(F)cc1F	-0.381	
O=P(O)(O)c1cc(-c2ccccc2)oc1-c1ccccc1	0.0456	
O=C(N/N=C/c1ccccc1[N+](=O)[O-])c1cnccn1	-5.63	
Cc1ccc(C(=O)/C=C/N(C)C)cn1	-6.06	
CCOC(=O)/C(C#N)=C/Nc1ccsc1C(C)=O	0.205	
NC(Cc1ccc(O)c(O)c1)C(=O)O (centres undefined)		1.12 µM (active)
CCOC(=O)N1CCc2c(sc3nc[nH]c(=O)c23)C1	-4.17	
O=C(N/N=C/c1ccncc1)c1cnccn1	-5.76	
CCOC(=O)c1c(C)n(C)c2ccc(OC)c(NC(=O)CCN3CCC(Cc4ccccc4)CC3)c12	-15.5	
CCCN(CCC)C(=O)CC(c1ccccc1)c1ccco1 (centres undefined)	12.8	
Nc1c(C(=O)NCC2CCCO2)sc2nc3c(c(-c4ccco4)c12)CC/C3=C\c1ccco1 (centres undefined)		12.6 µM (active)
